This is a sample that favours compounds with a hit; in the whole collection about 21% have one here.
D3 antag – antagonists of human D3 dopamine receptor; D3R cells, DiscoveRx beta-arrestin luminescence, antagonist mode; hits give low values; max response, negative = inhibition, %; actives 2.5% (n = 360,000); AID 652054; in the data active = max response below about -50%; inconclusive = no clear call, values can overlap the other calls; also: % is scaled to controls: 0 for no effect and ±100 for the full control effect
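Cells plated overnight at 1500 cells/well, then exposed to library compounds with dopamine controls for 90 minutes at 37 degrees C. DiscoveRx reagent added for 30–60 minutes at room temperature; luminescence read, quantitative HTS format.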
IL-1B inflam inh – inhibitors of inflammasome signaling (IL-1 beta secretion). THP-1 LPS/ATP IL-1B secretion, AlphaLISA, 16 h; hits give low values. activity change, % at 57.5 µM. actives 4.7% (n = 360,000); in the data active = activity change below about -50%; inconclusive = mostly about -30% to -49%; also: % is scaled to controls: 0 for no effect and ±100 for the full control effect
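Secreted IL-1B measured by AlphaLISA bead assay after 16 h compound exposure of THP-1 cells; compounds (final up to 57.5 uM) added 1 h before LPS (250 ng/mL) and ATP (1.25 mM) stimulation; lower signal means less secretion.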
TDP1 cell noCPT – qHTS for Inhibitors of human tyrosyl-DNA phosphodiesterase 1 (TDP1): qHTS in cells in absence of CPT; DT40 Tdp1-/- hTDP1 cells, no CPT, ATP luminescence, 48 h; actives 15% (n = 420,000); AID 686978, 2013; Potency, µM (doses to about 46.2 µM), for the others: at the top dose activity change, negative = growth inhibition, most hits filed as inhibitors; also: potency is read from the fitted curve at half-maximal effect; % is scaled to controls: 0 for no effect and ±100 for the full control effect; nearly all actives have a fitted effect of over 55% in size
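Growth of hTDP1-complemented DT40 Tdp1-knockout cells is measured by ATP luminescence after at least 48 hr compound exposure at 37 °C, with DMSO substituting for the 20 nM CPT used in the parallel screen.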
ClpP mod – qHTS Assay for Activators of ClpP | ATP-dependent Clp protease proteolytic subunit (Bacillus subtilis (strain 168)), P80244 | purified B. subtilis ClpP, FRET peptide cleavage, 20 min | Potency, µM (doses to about 57.5 µM), for inactives: at the highest dose activity change, negative = active | actives 1.9% (n = 340,000); active = well fitted falling curve with a large enough effect; inconclusive = small, poorly fitted or top-dose-only effect; inactive = no such curve, though single readings can be large or run the other way; also: potency is read from the fitted curve at half-maximal effect; the source files actives as falling curves though it sought activators and does not explain the sign; nearly all actives have a fitted effect of over 65% in size
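Buffer: 100 mM Tris/HCl pH8, 100 mM KCl, 0.05% low protease BSA, 2.5% glycerol, 0.01% Tween-20. ClpP 10 microg/mL final; 20 min RT; delta FRET normalized to ADEP and DMSO controls.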
TDP1 cell CPT – DT40-hTDP1 cell growth loss with CPT | actives 12% (n = 420,000) | chicken DT40 Tdp1-/-;hTDP1 cells + 20 nM CPT, ATP luminescence, 48 h | Potency, µM (highest dose often 46.2 µM), for inactives: top-dose activity change, negative = growth inhibition, hits mostly inhibitors; also: potency is read from the fitted curve at half-maximal effect; % is scaled to controls: 0 for no effect and ±100 for the full control effect; nearly all actives have a fitted effect of over 55% in size
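Chicken DT40 Tdp1-/- cells complemented with human TDP1, 400 cells/well, exposed to compounds plus 20 nM camptothecin for at least 48 h at 37 C; viability read as ATP content by CellTiter-Glo luminescence.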
DRD3 agonist – agonists of human D3 dopamine receptor; P35462; actives 0.58% (n = 410,000); AID 652048; D3R DiscoveRx beta-arrestin cells, luminescence, 90 min; max activation, %; in the data active = max activation above about 30%; also: 0% is about no effect
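Cells at 1500/well, incubated overnight, then treated with pinned compounds (dopamine as control) for 90 min at 37 degrees C. DiscoveRx reagent added for 30 - 60 minutes at room temperature; luminescence read.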
An asterisk follows results filed as active; i = inactive; ? = inconclusive; . = no result shown; ! = repeats disagree. Unless noted, calls follow the shape of the dose curve; as a rule, active = well fitted inhibition curve with a large enough effect; inconclusive = small, poorly fitted or top-dose-only effect; inactive = flat fitted curve, though single readings scatter.

SMILES | D3 antag | IL-1B inflam inh | TDP1 cell noCPT | ClpP mod | TDP1 cell CPT | DRD3 agonist
Cc1ccc(CN2CCN(/N=C/c3cc(Br)cc(Br)c3O)CC2)cc1 | -15 | -12 | 21µM* | 1% | ? | -18
Cn1c(N)c(C(=O)CSc2ccc3c(c2)OCCO3)c(=O)n(C)c1=O | 5 | 1 | 18µM* | 1% | 18µM* | 6
O=C(Cc1ccc(NC2=NC3CS(=O)(=O)CC3S2)cc1)NCc1ccc(Cl)cc1 (centres undefined) | -6 | 8 | 19% | 1% | 8% | 5
Cc1ccc(NC(=S)N/N=C2/CCCCc3ccccc32)cc1 | -52* | 0 | ? | -2% | ? | -12
Cc1ccc(C(=O)NCC(c2cccnc2)N2CCc3ccccc32)cc1C (centres undefined) | . | . | 15µM* | -2% | 7.3µM* | 3
CCOc1ccc(C(=O)Nc2cc(NC(=O)c3ccc(OCC)c(Cl)c3)cc(C(=O)O)c2)cc1Cl | 22 | 22 | -17% | . | 2.1µM* | 8
CC(C)Cn1c(=O)c2ccccc2n2c(CCC(=O)Nc3cccc(Cl)c3)nnc12 | . | . | 16µM* | 0% | ? | -3
O=c1ccc2ccccc2c2ccccc12 | -79* | -115* | 2.6µM* | -11% | 2.9µM* | -11
O=C(COc1ccc(F)cc1)Nc1ccccc1C(=O)OCc1cc(=O)n2nc(C3CC3)sc2n1 | . | . | ? | 0% | ? | -7
CC(C)(C)c1ccc(C(=O)CS(=O)(=O)c2ccccc2)cc1 | 0 | -17 | 16µM* | -10% | ? | -6
COc1ccc(C2COc3c(ccc(O)c3OC)C2)c(OC)c1O (centres undefined) | . | . | -29% | . | ? | .
Cc1cc(C)n(-c2ccc(C(=O)Nc3cccnc3)cc2)n1 | 6 | -9 | -5% | 1% | -2% | 5
O=C(NC1CC1)C1CCN(c2ncnc3c2sc2cccc(F)c23)CC1 | -7 | -17 | 16µM* | -7% | 23µM* | -1
O=C(NN1CC(C(=O)OCc2ccc(Br)cc2)CC1=O)c1ccccc1 (centres undefined) | 5 | 8 | 21% | 0% | 2% | 0
CCCC/C=C1/CCC(CN(C)C)C1=O (centres undefined) | 2 | -28 | 2.3µM* | -4% | 2.1µM* | 6
CCN1C(=O)/C(=C\c2cn(-c3ccccc3)nc2-c2cccnc2)SC1=S | 2 | 9 | ? | -2% | 15µM* | 0
COc1cc(NC(=O)[C@H]2CCCN2S(=O)(=O)c2cccc3cccnc23)cc(OC)c1OC | 3 | 2 | ? | -2% | 15µM* | -10
COC(=O)C1(C)CCCC2(C)C3CCC(C(C)C)C(CO)C3C(CO)CC12 (centres undefined) | -11 | -60* | ? | -2% | ? | 7
O=C(CSc1nnc(COc2ccc(Cl)cc2)o1)N1c2ccccc2CCc2ccccc21 | -27 | ? | 15µM* | -2% | ? | -3
O=C(NCCCN1CCN(c2ccccc2F)CC1)C1CCN(S(=O)(=O)N2CCOCC2)CC1 | ? | 15 | 4% | -1% | 7% | 26
CC(C)CNC(=O)c1c(-c2ccccc2)c(-c2ccccc2)nn(C)c1=O | . | . | ? | 1% | ? | 8
O=C(/C=C/c1ccccc1)Nn1cnc2ccccc2c1=O | 7 | -3 | -98% | . | 16µM* | 2
CCCc1nn2c(=O)cc(COC(=O)c3cccc(NC(=O)c4cccs4)c3)nc2s1 | . | . | ? | -1% | ? | -9
CCOC(=O)c1ccc2c(c1)sc1nc(-c3ccc(OCC)cc3)cn12 | . | . | ? | ? | ? | 7
CCc1ccc(C(=O)c2cn(CC(=O)Nc3ccc4c(c3)OCCO4)c3ccc(CC)cc3c2=O)cc1 | . | . | 8% | 1% | 0% | -8
SMILES | D3 antag | IL-1B inflam inh | TDP1 cell noCPT | ClpP mod | TDP1 cell CPT | DRD3 agonist
CCOC(=O)[C@H]1[C@H]2COc3ccc(Cl)cc3[C@@H]2N2C(=O)c3cc(OC)ccc3NC(=O)[C@@]12C | -16 | -27 | 23µM* | -29% | ? | 6
O=C(c1cccc(S(=O)(=O)N2CCc3ccccc3C2)c1)N1CCN(c2ccc(O)cc2)CC1 | 9 | -11 | 12µM* | 32µM* | 15µM* | 2
CCc1ccc(C2=NNC(=Nc3cccc(S(=O)(=O)N(C)C)c3)SC2)cc1 | -12 | -70* | 18µM* | -3% | 21µM* | 1
O=C(Nc1ccc(S(=O)(=O)NC2=NCCCCC2)cc1)c1ccc([N+](=O)[O-])s1 | -24 | -57* | 10µM* | -2% | 5.2µM* | -1
Cc1noc(NS(=O)(=O)c2ccc(NC(=O)c3ccc(Br)o3)cc2)c1C | -72* | 88 | -11% | -3% | -11% | 0
Clc1ccccc1-c1nc2ccccc2c2nc3ccccc3n12 | 32 | 10 | 13µM* | -18% | ? | 5
CC(=O)N(C(C)=O)N1C(=O)/C(=C/c2ccc(Cl)cc2)SC1=S | ? | 0 | ? | . | ? | -9
CCCCn1c(SCC(=O)NCCCOC)nc2c(sc3ccccc32)c1=O | . | . | -13% | ? | -8% | 8
CCc1ccc(NC(=O)Cn2c(=O)n(Cc3ccco3)c(=O)c3oc4ccccc4c32)cc1 | . | . | -15% | -1% | -21% | -8
COc1ccc(-n2c(SCC(=O)Nc3ccc(C)cc3)nc(O)c(Cc3ccccc3)c2=O)cc1 | 22 | i | 9% | 4% | 10% | 5
COc1cc(/C=C2/CCCC(C(=O)C(F)(F)F)=C2O)ccc1O | -5 | -24 | -18% | . | 11% | -4
O=C1OC(c2cccc([N+](=O)[O-])c2)C2(CCCC2)C(=O)C12CCCCC2 (centres undefined) | -26 | -9 | ? | ? | 23µM* | -6
COc1cccc(CN(C)C(=O)CNC(=O)c2ccc(-c3ccccc3)cc2)c1OC | 5 | -63* | ? | . | ? | 21

Bioassay records: PubChem BioAssay, National Center for Advancing Translational Sciences (NCATS)
